# DT40 TDP1 CPT: qHTS for Inhibitors of human tyrosyl-DNA phosphodiesterase 1 (TDP1): qHTS in cells in presence of CPT | chicken DT40 Tdp1-/-;hTDP1 cells + 20 nM CPT, ATP luminescence, 48 h | Potency, µM (highest dose often 46.2 µM), for the others: at the top dose activity change, negative = growth inhibition, actives largely listed as inhibitors | 12% of 420,000 active; further: potency means the concentration at half of the fitted maximal effect; on the % scale 0 is the no-effect control and ±100 the full control effect; nearly all actives have a fitted effect of over 55% in size
#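 Chicken DT40 Tdp1-/- cells stably complemented with human TDP1 were seeded at 400 cells/well in medium containing 20 nM camptothecin, exposed to pin-transferred compounds, and grown at 37 °C for at least 48 hr. Viability was read as ATP luminescence.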
# DRD3 agonist: qHTS of D3 Dopamine Receptor Agonist: qHTS; D(3) dopamine receptor (Homo sapiens), P35462; D3R DiscoveRx beta-arrestin cells, luminescence, 90 min; max activation, %; 0.58% of 410,000 active; in the data active means max activation above about 30%; further: 0% is about no effect
# Target sequence (P35462 whole entry, looked up): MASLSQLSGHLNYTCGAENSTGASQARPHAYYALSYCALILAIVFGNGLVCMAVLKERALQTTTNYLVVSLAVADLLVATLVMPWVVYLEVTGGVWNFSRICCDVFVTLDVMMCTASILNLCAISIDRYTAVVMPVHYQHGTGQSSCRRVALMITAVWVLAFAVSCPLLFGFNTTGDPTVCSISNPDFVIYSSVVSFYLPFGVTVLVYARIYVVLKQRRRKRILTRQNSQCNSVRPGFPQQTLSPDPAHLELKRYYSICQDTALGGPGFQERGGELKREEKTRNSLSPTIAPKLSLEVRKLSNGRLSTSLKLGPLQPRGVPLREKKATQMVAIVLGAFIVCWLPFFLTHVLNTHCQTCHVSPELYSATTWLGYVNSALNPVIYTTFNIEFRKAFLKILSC
#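 Cells at 1500/well, incubated overnight, then treated with pinned compounds (dopamine as control) for 90 min at 37 degrees C. DiscoveRx reagent added for 30 - 60 minutes at room temperature; luminescence read.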
# D3 antag: qHTS of D3 Dopamine Receptor Antagonist: qHTS | D(3) dopamine receptor (Homo sapiens), P35462 | D3R cells, DiscoveRx beta-arrestin luminescence, antagonist mode; hits give low values | max response, negative = inhibition, % | 2.5% of 360,000 active; in the data active means max response below about -50%; inconclusive means no clear call, values can overlap the other calls; further: on the % scale 0 is the no-effect control and ±100 the full control effect
#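 Cells plated overnight at 1500 cells/well, then exposed to library compounds with dopamine controls for 90 minutes at 37 degrees C. DiscoveRx reagent added for 30–60 minutes at room temperature; luminescence read, quantitative HTS format.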
# IL1B secr inh: qHTS for Inhibitors of Inflammasome Signaling: IL-1-beta AlphaLISA Primary Screen; THP-1 LPS/ATP IL-1B secretion, AlphaLISA, 16 h; hits give low values; activity change, % at 57.5 µM; 4.7% of 360,000 active; in the data active means activity change below about -50%; inconclusive means mostly about -30% to -49%; further: on the % scale 0 is the no-effect control and ±100 the full control effect
#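 Secreted IL-1B measured by AlphaLISA bead assay after 16 h compound exposure of THP-1 cells; compounds (final up to 57.5 uM) added 1 h before LPS (250 ng/mL) and ATP (1.25 mM) stimulation; lower signal means less secretion.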
# TDP1 cell noCPT: qHTS for Inhibitors of human tyrosyl-DNA phosphodiesterase 1 (TDP1): qHTS in cells in absence of CPT; 15% of 420,000 active; DT40 Tdp1-/- hTDP1 cells, no CPT, ATP luminescence, 48 h; AID 686978, 2013; Potency, µM (highest dose often 46.2 µM), for inactives: top-dose activity change, negative = growth inhibition, actives largely listed as inhibitors; further: potency means the concentration at half of the fitted maximal effect; on the % scale 0 is the no-effect control and ±100 the full control effect; nearly all actives have a fitted effect of over 55% in size
#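 A cellular qHTS used chicken DT40 cells lacking endogenous Tdp1 but carrying stably transfected human TDP1. Compounds were applied without camptothecin, and cell growth kinetics were judged by ATP-dependent luminescence after ≥48 hr.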
# ClpP mod: qHTS Assay for Activators of ClpP. purified B. subtilis ClpP, FRET peptide cleavage, 20 min. 1.9% of 340,000 active. Potency, µM (series often up to 57.5 µM), for inactives: top-dose activity change, negative = active. AID 651965, 2013; active means well fitted falling curve with a large enough effect; inconclusive means small, poorly fitted or top-dose-only effect; inactive means no such curve, though single readings can be large or run the other way; further: potency means the concentration at half of the fitted maximal effect; the source files actives as falling curves though it sought activators and does not explain the sign; nearly all actives have a fitted effect of over 65% in size
#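 Buffer: 100 mM Tris/HCl pH8, 100 mM KCl, 0.05% low protease BSA, 2.5% glycerol, 0.01% Tween-20. ClpP 10 microg/mL final; 20 min RT; delta FRET normalized to ADEP and DMSO controls.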
# An asterisk follows results filed as active; ? = inconclusive; . = no result shown. Compounds with a hit are over-represented: about 21% of the library has one in this group of screens. Unless noted, the call rests on the fitted dose curve; in most records, active means well fitted inhibition curve with a large enough effect; inconclusive means small, poorly fitted or top-dose-only effect; inactive means flat fitted curve, though single readings scatter.
SMILES,DT40 TDP1 CPT,DRD3 agonist,D3 antag,IL1B secr inh,TDP1 cell noCPT,ClpP mod
O=C(Nc1ccncc1)C1CCN(S(=O)(=O)c2ccc(Cl)c(C(F)(F)F)c2)CC1,16.4µM*,0.1,6.7,?,14.6µM*,-0.6%
O=C(NCc1ccc(F)cc1)c1ccc(CS(=O)(=O)c2ccc(Br)cc2)o1,?,4.5,-7.7,?,10.3µM*,-3.8%
Cc1ccc(C(=O)NNC(=O)COC(=O)COc2ccccc2C#N)cc1,1.7%,-1.0,6.4,18.2,-8.6%,-0.3%
CCOC(=O)C1(C)CCN1C(=O)c1cccc(Cl)c1 (stereo not drawn),?,48.5*,0.0,32.1,-25.6%,-3.1%
CCN(C(=O)COC(=O)CSc1ccccc1)c1c(N)n(Cc2ccccc2)c(=O)[nH]c1=O,-21.1%,-6.8,-9.7,11.1,-8.5%,0.6%
CC(C)Cc1ccc(C(C)C(=O)Nc2ccc(O)cc2)cc1 (stereo not drawn),23.1µM*,2.7,-3.3,3.0,13µM*,-1.7%
CCOC(=O)c1ccc(NCCOC)c([N+](=O)[O-])c1,-8.3%,-8.2,4.2,3.5,-4.8%,0.2%
Cc1ccc(C)c(Cn2c(=O)n(CCCCCC(=O)NCc3ccc4c(c3)OCO4)c(=O)c3sccc32)c1,?,-1.4,.,.,?,?
Cc1cc(C)c(S(=O)(=O)N2CCN(C(=O)c3ccc(-n4nc(C)c(Cl)c4C)cc3)CC2)c(C)c1,23.1µM*,100.7*,-1.9,-15.0,16.4µM*,-1.4%
CN(C)CCNc1oc(-c2cccc(Cl)c2)nc1C#N,-0.2%,-2.0,-27.2,-6.4,?,15.8µM*
COCc1nnc(NC(=O)c2cccc(NC(=O)c3ccccc3)c2)s1,?,5.0,6.0,33.3,20.6µM*,-0.4%
CC(C)CCNC(=O)c1ccc2c(c1)N(Cc1ccccc1F)C(=O)c1ccccc1S2(=O)=O,?,-10.2,.,.,?,0.7%
Cc1csc2nc(CCNS(=O)(=O)c3ccc(F)cc3)cn12,-11.1%,-0.2,.,.,0.6%,0.2%
Cc1ccccc1-c1cc2nc(NCc3ccc(N(C)C)cc3)n(C)c(=O)c2s1,?,17.8,0.5,-8.7,16.4µM*,-21.4%
COc1ccc([C@H]2CC(=O)C=C(c3ccc4c(c3)OCCO4)C2)cc1,3.0%,8.9,0.5,-6.0,-7.3%,-4.2%
CN(CC(=O)Nc1cccc(F)c1)C(=O)c1cc(-c2cccs2)nn1-c1ccccc1,?,-6.5,-2.1,-6.3,16.4µM*,-18.5%
Cn1c(=O)cc(NCCc2ccccc2)[nH]c1=O,7.31µM*,2.4,20.9,28.0,10.3µM*,-22.9%
COc1cc(OC)cc(-c2nc(-c3cccc(C)c3)no2)c1,-19.4%,-2.1,.,.,?,-12.7%
Cc1ccc(S(=O)(=O)c2c(N)n(CCCO)c3nc4ccccc4nc23)cc1,11.7%,2.8,-14.5,-13.2,-18.6%,29.2%
COc1ccccc1CN(C)C(=O)COC(=O)c1c(C)noc1C,-16.5%,-4.5,0.8,29.9,-22.5%,.
CC(C)CNC(=O)c1ccccc1NC(=O)c1ccccc1N(C)S(=O)(=O)c1ccccc1,-26.1%,2.2,24.7,?,?,1.1%
CN(C(=O)c1cccc(NC(=O)Cc2cccc(NC(=O)C3CCN(C(=O)C4CCCCC4)CC3)c2)c1)C1CC1,-12.0%,-6.5,-6.2,29.2,-12.3%,-0.8%
CCCc1ccc(C(=O)NNc2cccc(C)c2)cc1,-18.3%,3.4,-13.4,-4.4,?,.
CO/N=C(\C(=O)N[C@@H]1C(=O)N2C(C(=O)O)=C(CSc3cnns3)CS[C@H]12)c1csc(N)n1,2.3%,0.1,.,.,-10.7%,.

# Source: PubChem (National Center for Advancing Translational Sciences (NCATS))
